Hits are enriched below; roughly 2.2% of the tested compounds scored in any of these assays.
TrxR1 substrate: qHTS Assay for Substrates of Mammalian Selenoprotein Thioredoxin Reductase 1 (TrxR1): qHTS; Thioredoxin reductase 1, cytoplasmic (Rattus norvegicus), O89049; purified TrxR1 substrate turnover, NADPH consumption readout; Potency, µM (titrated, usually from 114 µM), without a hit: at the top dose activity change, negative = substrate turnover; 0.01% of 390,000 active; note: potency is the fitted concentration of half-maximal effect; % is set by controls: 0 for no effect and ±100 for the full control effect; nearly all actives have a fitted effect of over 50% in size
Target sequence (O89049 whole entry, looked up): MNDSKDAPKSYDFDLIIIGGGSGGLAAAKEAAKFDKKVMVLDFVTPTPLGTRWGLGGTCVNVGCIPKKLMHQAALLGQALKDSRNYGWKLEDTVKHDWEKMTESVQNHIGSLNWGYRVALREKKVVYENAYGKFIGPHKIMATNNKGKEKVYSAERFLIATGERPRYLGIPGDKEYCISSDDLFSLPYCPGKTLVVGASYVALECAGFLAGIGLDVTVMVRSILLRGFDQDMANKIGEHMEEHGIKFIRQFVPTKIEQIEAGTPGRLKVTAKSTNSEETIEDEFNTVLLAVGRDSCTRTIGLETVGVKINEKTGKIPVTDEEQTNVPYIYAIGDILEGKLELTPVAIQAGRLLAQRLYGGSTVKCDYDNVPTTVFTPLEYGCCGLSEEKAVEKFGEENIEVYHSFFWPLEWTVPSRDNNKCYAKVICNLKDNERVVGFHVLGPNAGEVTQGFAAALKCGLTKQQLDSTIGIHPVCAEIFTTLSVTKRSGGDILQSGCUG
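Rat TrxR1, dispensed at 90 nM, was prereduced with 400 uM NADPH (final) for 5 min at ~22 deg C, then incubated with compound 15 min before 400 uM selenite. A first-read NADPH fluorescence drop versus no-compound background flagged substrates.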
BRCA1 expr up: qHTS Assay to Identify Small Molecule Activators of BRCA1 Expression; MCF7-BRCA1-FFLuc reporter, luminescence, 48 h; response scale: scaled: vehicle 0%, 10 µM genistein 100%; 1.1% of 380,000 active; Potency, µM (doses to about 46.1 µM), for the others: at the highest dose activation, actives largely listed as activators; note: potency is the fitted concentration of half-maximal effect; nearly all actives have a fitted effect of over 80% in size
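Using MCF7 cells harboring a BRCA1 firefly luciferase reporter, plated 2 h before compound pinning, the screen measured luminescence after 48 h incubation. Responses were normalized to DMSO and 10 microM genistein, then fitted for concentration-effect.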
rTrxR1 inhibitor: qHTS Assay for Inhibitors of Mammalian Selenoprotein Thioredoxin Reductase 1 (TrxR1): qHTS; Potency, µM (top dose mostly 114 µM), inactives show top-dose activity change, negative = inhibition, most hits filed as inhibitors; 1% of 390,000 active; Thioredoxin reductase 1, cytoplasmic (Rattus norvegicus), O89049; recombinant rTrxR1, NADPH fluorescence consumption, selenite substrate; note: potency is the fitted concentration of half-maximal effect; % is set by controls: 0 for no effect and ±100 for the full control effect; nearly all actives have a fitted effect of over 65% in size
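Rat TrxR1 (90 nM in the dispensed reagent) was pre-reduced with 400 uM NADPH for 5 min at room temperature, then incubated with compound for 15 min. After 400 uM selenite was added, NADPH fluorescence (Ex 340/Em 450 nm) was followed for 8 min.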
mIDH1 inhibitor: qHTS for Inhibitors of mutant isocitrate dehydrogenase 1 (IDH1): qHTS | 0.093% of 390,000 active | Isocitrate dehydrogenase [NADP] cytoplasmic (Homo sapiens), O75874 | AID 602179, 2012 | IDH1-R132H enzyme, NADPH consumption, diaphorase/resazurin fluorescence | Potency, µM (titrated, usually from 76.6 µM), without a hit: top-dose activity change, negative = inhibition, usual class: inhibitors; note: potency is the fitted concentration of half-maximal effect; % is set by controls: 0 for no effect and ±100 for the full control effect; nearly all actives have a fitted effect of over 65% in size
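IDH1-R132H (0.5 ug/mL) preincubated 30 min with compound, then NADPH (0.016 mM) and alpha-KG (2 mM) added; 80 min at RT, pH 7.5. Remaining NADPH coupled via diaphorase/resazurin to fluorescence (540/590 nm); concentration-response curves normalized to no-enzyme control.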
IL-2 act: qHTS of IL-2 Activators. activation, % (series mostly up to about 46 µM). 0.065% of 360,000 active. IL-2 activation reporter assay, cell-based qHTS; stimulated with anti-CD3/CD4/CD28 beads; in transgenic mouse T cells; in the data active = activation above about 50%; inconclusive = mostly about 30% to 49%; note: 0% is about no effect
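Unstimulated transgenic mouse T cells; 60-min compound exposure; bead-based TCR/CD4/CD28 stimulation; 18 h culture, 37 degrees C; dual fluorescence (EGFP, DsRed) plate cytometry.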
Giardia kill: Small Molecules that selectively kill Giardia lamblia: qHTS; activity change, % at 7.66 µM, hits read low; 0.15% of 340,000 active; Giardia lamblia trophozoite viability; in the data active = activity change below about -80%; inconclusive = between about -30% and that limit;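 note: parasites exposed to compound for two days anaerobically before the ATP read; % is set by controls: 0 for no effect and ±100 for the full control effect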
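ATP-content bioluminescence gauges trophozoite survival. Cells (100/well) receive compound and incubate anaerobically for 48 hrs at 37 deg C; detection reagent follows for 15-30 min at room temperature.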
Numbers without * were called inactive; ? = inconclusive; nt = no result given; [ ] = remark or other dose. Unless noted, calls come from the whole dose curve; as a rule, active = well fitted curve in the direction sought with a large enough effect; inconclusive = small, poorly fitted or top-dose-only effect, or another doubt; inactive = no such curve, though single readings can be large; an effect the other way counts as inactive or inconclusive.

SMILES | TrxR1 substrate | BRCA1 expr up | rTrxR1 inhibitor | mIDH1 inhibitor | IL-2 act | Giardia kill
Cc1nc2ccc(NC(=O)c3cccs3)cc2s1 | -4% | 6.3µM* | 18% | 12% | -4 | -5
COc1ccc(Br)cc1CNC(=O)C(C)n1nc(C)n2c(cc3occc32)c1=O (configuration not stated) | 14% | nt | 28% | nt | nt | nt
CCNc1ccc(Br)cc(C(=O)/C=C/c2ccc(Cl)cc2)c1=O | -18% | -79% | 35µM* | 7% | 2 | -3
CCn1ncc(/C=C/C(=O)c2ccccc2)c1C | 15%[57.1 µM] | 11µM* | 17%[57.1 µM] | 4% | -2 | 4
CCCC(=O)Nc1ccc2c(c1)nc1n2CCN(CCOC)C1 | 49%[57.1 µM] | -10% | ? | -1% | -5 | 11
Cc1nc2ccc(NC(=O)c3ccc4ccccc4n3)cc2s1 | -7% | 26% | 8%[57.1 µM] | 22% | -1 | 7
CCCCCCCCCC[n+]1ccc(/C=C/c2c(C)[nH]c3ccccc23)c2ccccc21 | -11% | nt | ? | nt | nt | nt
COc1cc(OC)c(NC(=O)c2c(C)oc3ncn(C)c(=O)c23)cc1Cl | 3% | -17% | 6% | 0% | nt | nt
O=C(NN=Cc1ccc2c(c1)OCO2)c1ccccc1 | 2%[2.29 µM] | ? | 8%[2.29 µM] | 3% | 0 | 5
Cc1ccc(C(=O)Nc2ccc(C(=O)O)cc2)cc1S(=O)(=O)NCc1ccccc1 | -1%[57.1 µM] | -3% | 11%[57.1 µM] | 12% | 535* | -15
O=C(COc1ccc2cc(-c3ccccc3)c(=O)oc2c1)NCC1CCC(C(=O)O)CC1 (configuration not stated) | 892% | 23% | 32µM* | -1% | 0 | -11
COc1ccc(S(=O)(=O)N2CCCN(CC(=O)C(C)(C)C)CC2)cc1 | 1% | 6% | 13µM* | 1% | 2 | 2
CCCSc1ncc(Cl)c(C(=O)Nc2c(C(=O)Nc3ccc(C)cc3)oc3ccccc23)n1 | 8% | nt | 17% | nt | nt | nt
COc1ccc(/C=N/Nc2ncccc2[N+](=O)[O-])c(OC)c1 | -11% | 14µM* | 20%[57.1 µM] | 14% | -4 | 19
COc1ccc(-c2cc(C(=O)Nc3ccc(Cl)cc3Cl)c3ccccc3n2)cc1OC | 22% | -12% | -15% | 1% | -1 | -1
CCOc1ccccc1-c1nc(-c2ccc(C)nc2OC)no1 | 18%[57.1 µM] | 7.1µM* | 0%[57.1 µM] | 8% | 1 | -4
Cc1cccc2c1-c1sc(C(=O)N3CCN(c4ccccc4)CC3)cc1CO2 | 9% | nt | 5% | 14% | nt | nt
CCN1C(C(=O)c2ccccc2)=C(OC(=O)COc2ccccc2)c2ccccc2S1(=O)=O | -7% | nt | 28µM* | -21% | nt | nt
Cc1cc(O)c2c(C)c(CC(=O)NCc3ccccc3Cl)c(=O)oc2c1 | 18% | nt | 12% | -7% | nt | nt
CC(C)(C)n1ncc2c(=O)n(Cc3cccc(C(F)(F)F)c3)cnc21 | -11% | nt | 4% | nt | nt | nt
CC1OC1c1ccc(-c2ccc(C3OC3C)cc2)cc1 (configuration not stated) | -11% | 5µM* | -15% | -1% | 1 | 15
COc1cccc(CNC(=O)COCc2cc(-c3ccc4c(c3)OCO4)on2)c1 | -9% | nt | -28% | 0% | nt | nt
CCOC(=O)C1=C(CS(=O)(=O)c2cccc(C(F)(F)F)c2)NC(=O)NC1c1cccc(OC)c1 (configuration not stated) | -8% | -13% | -6% | -2% | nt | nt
O=C(O)c1ccc(-n2cccn2)c([N+](=O)[O-])c1 | -13% | -1% | 56µM* | 1% | -4 | -1
Cc1csc[n+]1CC(=O)c1ccc(I)cc1 | 2% | nt | -11% | nt | nt | nt
SMILES | TrxR1 substrate | BRCA1 expr up | rTrxR1 inhibitor | mIDH1 inhibitor | IL-2 act | Giardia kill
COc1cc(CNCc2ccccn2)ccc1OCc1ccc(Cl)c(Cl)c1 | -3% | 20µM* | 6% | 5% | -2 | -12
CC(=O)Oc1ccccc1C(=O)C=Cc1cccc([N+](=O)[O-])c1 | -4% | -89% | 25µM* | 2% | -3 | -12
COc1cc(/C=C2\C(=O)ON=C2c2ccccc2)cc(OC)c1OC | 5% | 2% | 18µM* | 1% | 0 | 0
N#C/C(=C\c1ccc(N2CCOCC2)o1)c1ccccc1 | -3% | -7% | 3.5µM* | 9% | -2 | -3
C=CC1=CCN(S(=O)C(C)(C)C)[C@@H]1CCO (some centres not stated) | 10% | 0% | 50µM* | 12% | 0 | -4
Cc1cc(NC(=O)c2ccc3c(c2)OCCO3)no1 | -4% | -70% | 1%[57.1 µM] | 6% | -2 | -80*
CC1CC(C)(C)NC(=S)N1CCCC(=O)Nc1ccc2c(c1)OCCO2 (configuration not stated) | -7%[57.1 µM] | 13µM* | 33%[57.1 µM] | 1% | -4 | -13
Cc1ccc(Cl)cc1Nc1nn2c(=O)c3ccc(C(=O)NC(C)c4ccccc4)cc3nc2s1 (configuration not stated) | 9% | nt | 8% | -3% | nt | nt
O=C(c1ccc(Br)cc1)C(CN1CCOCC1)c1ccccc1 (configuration not stated) | 16%[57.1 µM] | -95% | ? | 8% | -6 | 9
O=C(CNC(=O)OCc1ccccc1)Oc1ccc2ccc(=O)oc2c1 | 251% | 8% | 25µM* | 0% | 10 | 0
CCC(=O)N1CCc2cc(Br)cc(S(=O)(=O)N3CCN(c4cc(C)ccc4C)CC3)c21 | 2% | 11% | 22% | 0% | nt | nt
COc1ccc(NCc2cc3cc4c(cc3n(CC(=O)Nc3ccc(C)c(C)c3)c2=O)OCO4)cc1 | -7% | -8% | -1% | -9% | nt | nt
CCOc1ccc2nc(N3CCCC(C(=O)Nc4ccc(OC)cc4)C3)sc2c1 (configuration not stated) | 2% | nt | 10% | 22% | nt | nt
Cc1nc2ccccn2c1C(=O)N/N=C/c1ccc([N+](=O)[O-])o1 | -12%[57.1 µM] | -74% | ? | -7% | -1 | -86*
Cc1ccc2c(cnn2C(=O)CCCC(=O)NC(C)c2ccccc2)c1 (configuration not stated) | -7%[57.1 µM] | 2.5µM* | 12%[57.1 µM] | 14% | -4 | -21
Cc1cc2nc3c(nc2cc1C)C(O)=C3O | 1% | -12% | 2.5µM* | 2% | 0 | -24
COc1ccc(/C(N)=N/OC(=O)c2ccco2)cc1OC | 5% | 7.9µM* | 22%[57.1 µM] | 3% | 1 | -5
CCc1ccccc1N(C)C(=O)c1cc2c(=O)oc3ccccc3c2s1 | -10% | 6% | 9% | -1% | nt | nt
